Data published in PubChem BioAssay (EPA / NIEHS).
Values joined by “and” are separate entries in the source; they are usually repeats but may differ in a detail not shown here. Equal entries are not always repeated. Results filed as inconclusive are left out. The source holds several records for some structures; these can differ, active in one and inactive in another. Active and inactive are the calls of the source. How the source made its calls: active means hit-call score of the fitted dose curve at least 0.9, where 1 is the maximum; inconclusive means response in the unintended direction; inactive means score below 0.9.

Key:
[1] = molecular target: human p21 Activated Kinase 4 (PAK4), PAK4 (gene 10298) (UniProt O96013); experiment: NVS_ENZ_hPAK4: NovaScreen (NVS) Enzymatic Assay for human p21 Activated Kinase 4 (PAK4) (AID 2283189)
In short: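 Cell-free recombinant human PAK4 activity assay; fluorescent substrate and product separated by electrophoretic mobility shift, read 1 h after dosing. Initially tested in duplicate at 25 uM, relative to DMSO baseline.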

[2] = molecular target: human Phosphodiesterase 4A1 (PDE4A1), PDE4A (gene 5141) (UniProt P27815); experiment: NVS_ENZ_hPDE4A1: NovaScreen (NVS) Enzymatic Assay for human Phosphodiesterase 4A1 (PDE4A1) (AID 2283191)
In short: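 Cell-free recombinant human PDE4A1 with fluorescent substrate; product separated by electrophoretic mobility shift, 1 h. Screened at 25 uM, then up to 50 uM in concentration-response; loss of signal fitted against DMSO.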

[3] = molecular target: human Phosphodiesterase 5 (PDE5), PDE5A (gene 8654) (UniProt O76074); experiment: NVS_ENZ_hPDE5: NovaScreen (NVS) Enzymatic Assay for human Phosphodiesterase 5 (PDE5) (AID 2283194)
In short: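 Recombinant human PDE5 with specific substrate, read 1 h after dosing by fluorescence with electrophoretic mobility-shift separation of substrate and product. Initial single-concentration duplicate screen at 25 uM, actives followed in concentration series; loss of activity versus DMSO.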

[4] = molecular target: human Phosphodiesterase 10 (PDE10), PDE10A (gene 10846) (UniProt Q9Y233); experiment: NVS_ENZ_hPDE10: NovaScreen (NVS) Enzymatic Assay for human Phosphodiesterase 10 (PDE10) (AID 2283195)
In short: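 PDE10A, cell-free; 1 h incubation; fluorescence intensity + electrophoretic mobility shift separating substrate/product; DMSO = baseline; 25 uM duplicate primary, CRC up to 50 uM.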

[5] = molecular target: human Phosphoinositide 3-kinase alpha (PI3Ka), PIK3CA (gene 5290) (UniProt P42336); experiment: NVS_ENZ_hPI3Ka: NovaScreen (NVS) Enzymatic Assay for human Phosphoinositide 3-kinase alpha (PI3Ka) (AID 2283196)
In short: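 Fluorescence/mobility-shift readout of substrate conversion by recombinant enzyme, 1 h post-dosing. Primary screen in duplicate at 25 uM; actives (e.g. ≥30% inhibition) retested in singleton concentration-response, top concentration 50 uM.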

PPP2CA (gene 5515) = PPP2CA (gene 5515) (UniProt P67775); experiment: NVS_ENZ_hPPP2CA: NovaScreen (NVS) Enzymatic Assay for human Protein Phosphatase 2 Aatalytic subunit Alpha (PPP2CA) (AID 2283199)
In short: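 Recombinant human PPP2CA with fluorescent substrate; product separated from substrate by electrophoretic mobility shift, read 1.33 h after dosing. Duplicate single-point at 25 uM, then singleton concentration-response up to 50 uM; loss of signal versus DMSO.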

[6] = molecular target: Serine/threonine-protein phosphatase PP1-alpha catalytic subunit (Homo sapiens) (UniProt P62136); experiment: NVS_ENZ_hPPP1CA: NovaScreen (NVS) Enzymatic Assay for human Protein Phosphatase 1 Aatalytic subunit Alpha (PPP1CA) (AID 2283200)
In short: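 Recombinant enzyme activity read by fluorescence with electrophoretic mobility shift separating substrate from product, 1.33 h after dosing; loss of signal vs DMSO baseline. Primary screen in duplicate at 25 uM; actives retested in concentration-response up to 50 uM.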

[7] = molecular target: human Protein Tyrosine Phosphatase Non-receptor Type 1 (PTPN1), PTPN1 (gene 5770) (UniProt P18031); experiment: NVS_ENZ_hPTPN1: NovaScreen (NVS) Enzymatic Assay for human Protein Tyrosine Phosphatase Non-receptor Type 1 (PTPN1) (AID 2283201)
In short: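 Cell-free fluorogenic-substrate activity assay on recombinant enzyme, read 1.33 h after dosing by fluorescence and electrophoretic mobility shift; loss of signal vs DMSO baseline. Primary screen in duplicate at 25 uM, hits then run in concentration-response up to 50 uM.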

[8] = molecular target: Tyrosine-protein phosphatase non-receptor type 11 (Homo sapiens) (UniProt Q06124); experiment: NVS_ENZ_hPTPN11: NovaScreen (NVS) Enzymatic Assay for human Protein Tyrosine Phosphatase Non-receptor Type 11 (PTPN11) (AID 2283202)
In short: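 Recombinant human PTPN11 activity on a fluorescent substrate, with substrate/product separated by electrophoretic mobility shift; read 0.5 h after dosing, loss of signal vs DMSO. Duplicate 25 uM screen, then concentration-response up to 50 uM.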

[9] = molecular target: human Phosphatase and Tensin Homolog (PTEN), PTEN (gene 5728) (UniProt P60484); experiment: NVS_ENZ_hPTEN: NovaScreen (NVS) Enzymatic Assay for human Phosphatase and Tensin Homolog (PTEN) (AID 2283203)
In short: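 Cell-free recombinant human PTEN with fluorescent substrate; product separated by electrophoretic mobility shift and read by fluorescence 1 h after dosing. Primary screen in duplicate at 25 uM, actives followed in concentration series versus DMSO.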

[10] = molecular target: Tyrosine-protein phosphatase non-receptor type 12 (Homo sapiens) (UniProt Q05209); experiment: NVS_ENZ_hPTPN12: NovaScreen (NVS) Enzymatic Assay for human Protein Tyrosine Phosphatase Non-receptor Type 12 (PTPN12) (AID 2283204)
In short: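 Single-concentration duplicates (25 uM) preceded singleton concentration-response up to 50 uM for chemicals passing threshold. Cell-free recombinant PTPN12 activity was read 1.33 h after dosing via fluorescence after mobility-shift separation; loss of signal versus DMSO.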

[11] = molecular target: Tyrosine-protein phosphatase non-receptor type 13 (Homo sapiens) (UniProt Q12923); experiment: NVS_ENZ_hPTPN13: NovaScreen (NVS) Enzymatic Assay for human Protein Tyrosine Phosphatase Non-receptor Type 13 (PTPN13) (AID 2283205)
In short: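 Cell-free assay of recombinant human PTPN13 with a fluorescent substrate, product separated by electrophoretic mobility shift and read 0.5 h after dosing. Primary screen at 25 uM in duplicate, then concentration-response up to 50 uM. Loss of signal fitted against DMSO.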

[12] = molecular target: Tyrosine-protein phosphatase non-receptor type 14 (Homo sapiens) (UniProt Q15678); experiment: NVS_ENZ_hPTPN14: NovaScreen (NVS) Enzymatic Assay for human Protein Tyrosine Phosphatase Non-receptor Type 14 (PTPN14) (AID 2283206)
In short: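 Cell-free recombinant human PTPN14 with fluorescent substrate, read 0.5 h after dosing by fluorescence and electrophoretic mobility shift separating substrate from product. Primary screen at 25 uM in duplicate; hits run to 50 uM maximum; loss of signal versus DMSO.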

[13] = molecular target: human Protein Tyrosine Phosphatase Non-receptor Type 2 (PTPN2), PTPN2 (gene 5771) (UniProt P17706); experiment: NVS_ENZ_hPTPN2: NovaScreen (NVS) Enzymatic Assay for human Protein Tyrosine Phosphatase Non-receptor Type 2 (PTPN2) (AID 2283207)
In short: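 Cell-free recombinant enzyme with fluorescent substrate, product separated by electrophoretic mobility shift; read 1 h after dosing. Primary screen single concentration (25 uM) in duplicate; actives followed in concentration series; loss of signal versus DMSO.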

[14] = molecular target: human Protein Tyrosine Phosphatase Non-receptor Type 4 (PTPN4), PTPN4 (gene 5775) (UniProt P29074); experiment: NVS_ENZ_hPTPN4: NovaScreen (NVS) Enzymatic Assay for human Protein Tyrosine Phosphatase Non-receptor Type 4 (PTPN4) (AID 2283208)
In short: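 Cell-free assay of PTPN4 expressed in Sf9 cells, using a fluorescent substrate with product separated by mobility shift; read 1.33 h after dosing. Single-point screen at 25 uM, then concentration-response up to 50 uM. Loss of signal relative to DMSO.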

[15] = molecular target: human Protein Tyrosine Phosphatase Non-receptor Type 9 (PTPN9), PTPN9 (gene 5780) (UniProt P43378); experiment: NVS_ENZ_hPTPN9: NovaScreen (NVS) Enzymatic Assay for human Protein Tyrosine Phosphatase Non-receptor Type 9 (PTPN9) (AID 2283209)
In short: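 Sf9-expressed enzyme in a cell-free assay, fluorescence read 1.33 h after dosing with mobility-shift separation of substrate and product. Tested at 25 uM in duplicate, then up to 50 uM; signal loss versus DMSO.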

[16] = molecular target: human Matrix Metalloproteinase-9 (MMP9), MMP9 (gene 4318) (UniProt P14780); experiment: NVS_ENZ_hMMP9: NovaScreen (NVS) Enzymatic Assay for human Matrix Metalloproteinase-9 (MMP9) (AID 2283190);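 further: cell-free recombinant MMP9 protease activity read by fluorescent substrate signal; active means inhibition seen as loss of fluorescence signal versus DMSO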
In short: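 Extracted enzyme, fluorescent substrate, 1 h post-dose read. Single conc 25 uM in duplicate, then concentration series for actives. Activity = signal loss relative to DMSO negative control.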

[17] = molecular target: human NIMA (Never In Mitosis Gene A)-Related Kinase 2 (NEK2), NEK2 (gene 4751) (UniProt P51955); experiment: NVS_ENZ_hNEK2: NovaScreen (NVS) Enzymatic Assay for human NIMA (Never In Mitosis Gene A)-Related Kinase 2 (NEK2) (AID 2283188)
In short: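 Cell-free NEK2 enzyme activity after 1 h exposure, read by fluorescence with electrophoretic mobility shift separating substrate and product. Primary screen in duplicate at 25 uM; actives then run as concentration series. Loss of signal versus DMSO scored.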

[18] = molecular target: human Mitogen- and Stress-activated Protein Kinase-1 (Msk1), RPS6KA5 (gene 9252) (UniProt O75582); experiment: NVS_ENZ_hMsk1: NovaScreen (NVS) Enzymatic Assay for human Mitogen- and Stress-activated Protein Kinase-1 (Msk1) (AID 2283187)
In short: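 Recombinant kinase with fluorescent substrate; product separated by electrophoretic mobility shift, read 1 h after dosing. Screened in duplicate at 25 uM; hits (e.g. ≥30% inhibition) tested in concentration–response up to 50 uM. DMSO baseline.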

[19] = molecular target: cAMP-dependent protein kinase catalytic subunit alpha (Homo sapiens) (UniProt P17612); experiment: NVS_ENZ_hPKA: NovaScreen (NVS) Enzymatic Assay for human Protein Kinase A (PKA) (AID 2283192)
In short: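 Recombinant human PKA with specific fluorescent substrate, product separated by electrophoretic mobility shift, read 1 h after dosing. Primary screen at 25 uM in duplicate; actives then run in concentration-response up to 50 uM, activity relative to DMSO.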

Sequence of human Phosphatase and Tensin Homolog (PTEN), PTEN (gene 5728) (P60484 whole entry, looked up): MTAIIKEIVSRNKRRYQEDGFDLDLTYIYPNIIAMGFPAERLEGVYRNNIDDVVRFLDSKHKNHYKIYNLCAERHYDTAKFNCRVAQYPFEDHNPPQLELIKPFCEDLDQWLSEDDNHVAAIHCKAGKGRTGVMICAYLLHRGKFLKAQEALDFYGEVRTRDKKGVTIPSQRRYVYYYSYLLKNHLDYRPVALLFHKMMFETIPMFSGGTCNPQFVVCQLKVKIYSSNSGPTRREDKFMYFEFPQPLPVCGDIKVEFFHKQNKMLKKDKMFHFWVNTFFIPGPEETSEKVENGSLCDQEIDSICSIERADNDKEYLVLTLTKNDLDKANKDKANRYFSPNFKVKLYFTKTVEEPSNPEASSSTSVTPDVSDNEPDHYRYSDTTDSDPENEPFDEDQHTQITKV
Sequence of human Phosphodiesterase 4A1 (PDE4A1), PDE4A (gene 5141) (P27815 whole entry, looked up): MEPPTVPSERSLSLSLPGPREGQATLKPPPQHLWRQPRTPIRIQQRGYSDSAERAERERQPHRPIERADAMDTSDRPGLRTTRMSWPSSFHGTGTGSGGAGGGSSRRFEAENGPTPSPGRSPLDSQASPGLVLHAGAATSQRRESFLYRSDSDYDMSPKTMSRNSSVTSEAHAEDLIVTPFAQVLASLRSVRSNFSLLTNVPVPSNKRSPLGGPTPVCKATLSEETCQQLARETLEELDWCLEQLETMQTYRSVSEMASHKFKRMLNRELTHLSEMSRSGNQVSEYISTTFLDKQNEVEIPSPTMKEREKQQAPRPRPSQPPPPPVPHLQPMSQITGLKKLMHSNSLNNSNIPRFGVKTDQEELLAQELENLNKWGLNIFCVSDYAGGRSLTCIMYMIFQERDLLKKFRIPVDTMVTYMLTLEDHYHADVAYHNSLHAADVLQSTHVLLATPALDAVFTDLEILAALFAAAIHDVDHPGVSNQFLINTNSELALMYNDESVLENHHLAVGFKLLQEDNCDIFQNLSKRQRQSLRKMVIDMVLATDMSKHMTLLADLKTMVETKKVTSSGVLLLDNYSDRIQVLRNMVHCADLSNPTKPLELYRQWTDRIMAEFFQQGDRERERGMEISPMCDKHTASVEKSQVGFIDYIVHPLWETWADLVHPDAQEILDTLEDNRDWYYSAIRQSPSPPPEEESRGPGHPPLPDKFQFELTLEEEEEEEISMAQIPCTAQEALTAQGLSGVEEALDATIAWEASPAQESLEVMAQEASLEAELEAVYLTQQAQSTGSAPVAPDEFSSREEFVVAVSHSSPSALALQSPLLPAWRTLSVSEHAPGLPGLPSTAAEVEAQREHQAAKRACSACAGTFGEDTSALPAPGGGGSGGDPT
Sequence of human Protein Tyrosine Phosphatase Non-receptor Type 2 (PTPN2), PTPN2 (gene 5771) (P17706 whole entry, looked up): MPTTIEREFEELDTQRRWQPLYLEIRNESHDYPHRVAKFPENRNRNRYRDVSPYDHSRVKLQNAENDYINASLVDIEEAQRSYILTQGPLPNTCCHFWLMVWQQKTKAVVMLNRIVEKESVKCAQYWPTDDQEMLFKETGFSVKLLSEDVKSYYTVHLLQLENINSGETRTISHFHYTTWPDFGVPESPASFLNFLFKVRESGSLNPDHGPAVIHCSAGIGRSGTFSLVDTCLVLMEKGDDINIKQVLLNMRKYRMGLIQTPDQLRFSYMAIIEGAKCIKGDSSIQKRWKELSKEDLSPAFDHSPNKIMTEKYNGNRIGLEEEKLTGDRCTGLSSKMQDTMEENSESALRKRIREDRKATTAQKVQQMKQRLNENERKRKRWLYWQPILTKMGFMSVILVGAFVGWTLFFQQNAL
Sequence of human Matrix Metalloproteinase-9 (MMP9), MMP9 (gene 4318) (P14780 whole entry, looked up): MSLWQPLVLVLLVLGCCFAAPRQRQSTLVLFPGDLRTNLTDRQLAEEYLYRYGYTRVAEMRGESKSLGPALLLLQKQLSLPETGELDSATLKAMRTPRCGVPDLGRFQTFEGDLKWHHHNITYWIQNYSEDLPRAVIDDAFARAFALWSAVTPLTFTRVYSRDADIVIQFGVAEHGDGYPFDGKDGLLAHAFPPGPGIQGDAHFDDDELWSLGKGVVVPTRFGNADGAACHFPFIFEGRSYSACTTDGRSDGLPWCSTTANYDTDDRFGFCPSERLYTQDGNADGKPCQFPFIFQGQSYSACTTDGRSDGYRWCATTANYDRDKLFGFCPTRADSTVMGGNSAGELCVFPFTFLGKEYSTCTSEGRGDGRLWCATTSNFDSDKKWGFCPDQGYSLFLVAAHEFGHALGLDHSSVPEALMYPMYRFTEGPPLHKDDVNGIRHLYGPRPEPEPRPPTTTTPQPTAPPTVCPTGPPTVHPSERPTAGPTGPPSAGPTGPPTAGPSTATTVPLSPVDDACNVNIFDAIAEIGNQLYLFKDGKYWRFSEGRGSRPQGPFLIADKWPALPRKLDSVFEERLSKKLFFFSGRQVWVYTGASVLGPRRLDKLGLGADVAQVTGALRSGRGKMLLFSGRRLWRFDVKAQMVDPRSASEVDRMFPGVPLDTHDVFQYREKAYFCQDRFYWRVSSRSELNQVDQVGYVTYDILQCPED
Sequence of human Protein Tyrosine Phosphatase Non-receptor Type 9 (PTPN9), PTPN9 (gene 5780) (P43378 whole entry, looked up): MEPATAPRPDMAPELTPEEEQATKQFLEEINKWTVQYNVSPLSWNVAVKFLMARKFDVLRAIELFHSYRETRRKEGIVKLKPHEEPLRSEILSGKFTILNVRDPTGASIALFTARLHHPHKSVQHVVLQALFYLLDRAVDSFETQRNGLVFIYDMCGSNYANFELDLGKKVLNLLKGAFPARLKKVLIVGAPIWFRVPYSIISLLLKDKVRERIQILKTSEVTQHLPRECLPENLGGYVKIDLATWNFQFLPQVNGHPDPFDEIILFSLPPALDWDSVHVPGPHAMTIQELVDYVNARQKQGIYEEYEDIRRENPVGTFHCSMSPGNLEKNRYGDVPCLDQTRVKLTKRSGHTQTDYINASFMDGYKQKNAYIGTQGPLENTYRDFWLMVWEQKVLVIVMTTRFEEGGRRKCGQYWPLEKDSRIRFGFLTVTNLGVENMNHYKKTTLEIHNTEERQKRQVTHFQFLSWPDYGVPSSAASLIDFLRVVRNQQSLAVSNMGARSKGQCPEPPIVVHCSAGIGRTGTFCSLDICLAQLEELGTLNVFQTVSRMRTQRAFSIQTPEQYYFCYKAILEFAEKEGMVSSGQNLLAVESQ
Sequence of Tyrosine-protein phosphatase non-receptor type 12 (Homo sapiens) (Q05209 whole entry, looked up): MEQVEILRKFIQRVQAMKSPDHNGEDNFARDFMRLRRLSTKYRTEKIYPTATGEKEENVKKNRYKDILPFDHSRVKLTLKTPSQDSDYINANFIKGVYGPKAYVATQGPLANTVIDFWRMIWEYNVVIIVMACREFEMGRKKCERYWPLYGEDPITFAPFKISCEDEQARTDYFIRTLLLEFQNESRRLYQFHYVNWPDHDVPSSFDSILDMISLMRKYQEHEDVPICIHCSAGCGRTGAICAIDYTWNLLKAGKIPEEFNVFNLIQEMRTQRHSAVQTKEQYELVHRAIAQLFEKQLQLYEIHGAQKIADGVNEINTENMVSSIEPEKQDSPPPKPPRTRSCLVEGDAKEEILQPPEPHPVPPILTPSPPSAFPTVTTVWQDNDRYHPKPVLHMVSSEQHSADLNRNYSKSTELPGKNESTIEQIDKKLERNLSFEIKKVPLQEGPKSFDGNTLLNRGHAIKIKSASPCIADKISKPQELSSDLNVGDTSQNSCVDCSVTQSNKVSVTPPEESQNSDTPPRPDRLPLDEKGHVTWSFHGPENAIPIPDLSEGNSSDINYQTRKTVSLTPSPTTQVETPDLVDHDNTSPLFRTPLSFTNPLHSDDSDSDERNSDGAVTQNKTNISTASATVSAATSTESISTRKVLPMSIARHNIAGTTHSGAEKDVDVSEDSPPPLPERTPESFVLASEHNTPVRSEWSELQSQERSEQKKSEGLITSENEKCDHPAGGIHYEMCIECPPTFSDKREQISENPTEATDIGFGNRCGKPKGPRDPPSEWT
Sequence of PPP2CA (gene 5515) (P67775 whole entry, looked up): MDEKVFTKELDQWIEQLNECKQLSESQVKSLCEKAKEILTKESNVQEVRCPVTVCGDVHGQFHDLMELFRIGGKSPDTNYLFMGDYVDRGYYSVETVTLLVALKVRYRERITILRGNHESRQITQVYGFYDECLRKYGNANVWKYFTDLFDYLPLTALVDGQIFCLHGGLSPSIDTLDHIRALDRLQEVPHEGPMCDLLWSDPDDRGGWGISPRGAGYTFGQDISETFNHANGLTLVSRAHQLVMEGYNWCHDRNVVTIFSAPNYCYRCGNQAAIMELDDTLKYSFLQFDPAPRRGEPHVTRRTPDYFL
Sequence of Tyrosine-protein phosphatase non-receptor type 11 (Homo sapiens) (Q06124 whole entry, looked up): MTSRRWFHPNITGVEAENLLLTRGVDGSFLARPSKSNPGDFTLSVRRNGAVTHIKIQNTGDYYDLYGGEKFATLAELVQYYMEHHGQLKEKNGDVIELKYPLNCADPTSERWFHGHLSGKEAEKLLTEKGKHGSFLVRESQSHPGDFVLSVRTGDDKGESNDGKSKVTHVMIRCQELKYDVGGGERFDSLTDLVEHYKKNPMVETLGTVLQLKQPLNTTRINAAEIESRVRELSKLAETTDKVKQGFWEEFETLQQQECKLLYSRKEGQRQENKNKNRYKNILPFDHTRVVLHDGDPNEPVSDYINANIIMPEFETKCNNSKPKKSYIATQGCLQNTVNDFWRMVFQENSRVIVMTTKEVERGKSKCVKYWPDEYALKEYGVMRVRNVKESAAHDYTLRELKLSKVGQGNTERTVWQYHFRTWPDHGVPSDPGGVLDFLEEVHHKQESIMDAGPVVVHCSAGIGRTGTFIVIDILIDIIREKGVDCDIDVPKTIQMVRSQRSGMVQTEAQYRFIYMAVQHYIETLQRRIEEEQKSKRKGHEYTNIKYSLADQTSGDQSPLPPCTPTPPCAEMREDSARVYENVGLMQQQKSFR
Sequence of Serine/threonine-protein phosphatase PP1-alpha catalytic subunit (Homo sapiens) (P62136 whole entry, looked up): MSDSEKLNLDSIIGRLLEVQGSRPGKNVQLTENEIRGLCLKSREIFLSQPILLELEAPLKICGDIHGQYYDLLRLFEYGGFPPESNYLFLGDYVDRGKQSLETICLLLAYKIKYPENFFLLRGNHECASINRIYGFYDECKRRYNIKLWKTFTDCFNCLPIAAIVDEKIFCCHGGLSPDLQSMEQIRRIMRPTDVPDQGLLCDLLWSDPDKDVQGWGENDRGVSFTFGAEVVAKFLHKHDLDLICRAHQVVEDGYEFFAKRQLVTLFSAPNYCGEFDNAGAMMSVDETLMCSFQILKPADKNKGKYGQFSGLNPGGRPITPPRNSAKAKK

SMILES: CN(C)[C@@H]1C(=O)C(C(N)=O)=C(O)[C@@]2(O)C(=O)C3=C(O)c4c(O)cccc4[C@@](C)(O)[C@H]3[C@H](O)[C@@H]12
- AC50 [1]: 9.28 µM (active)
- outcome [1]: inactive
- AC50 [2]: 23.1 µM (active)
- AC50 [3]: 6.97 µM (active)
- outcome [4]: inactive
- AC50 [5]: 4.72 µM (active) and 4.22 µM (active) and 15.1 µM (active)
- outcome [5]: inactive
- AC50 (PPP2CA (gene 5515)): 23.1 µM (active)
- AC50 [6]: 17.4 µM (active)
- AC50 [7]: 23.1 µM (active)
- AC50 [8]: 10.9 µM (active) and 2.67 µM (active)
- AC50 [9]: 2.52 µM (active) and 1.53 µM (active) and 2.46 µM (active)
- AC50 [10]: 3.91 µM (active) and 18.2 µM (active) and 1.8 µM (active)
- AC50 [11]: 2.9 µM (active)
- AC50 [12]: 26.3 µM (active)
- AC50 [13]: 20.1 µM (active)
- AC50 [14]: 12.1 µM (active)
- AC50 [15]: 2.57 µM (active)

SMILES: COP(=O)(OC)SCn1c(=O)oc2cc(Cl)cnc21
- outcome [16]: inactive

SMILES: CNC(=O)ON=C(C)SC
- outcome [17]: inactive
- outcome [5]: inactive

SMILES: O=C(O)c1cc(Oc2ccc(C(F)(F)F)cc2Cl)ccc1[N+](=O)[O-]
- outcome [16]: inactive
- outcome [2]: inactive
- outcome [12]: inactive

SMILES: Nc1c(Cl)cc([N+](=O)[O-])cc1Cl
- outcome [18]: inactive
- outcome [19]: inactive
- AC50 [11]: 25 µM (active)
- outcome [13]: inactive

SMILES: CCCOCC(=Nc1ccc(Cl)cc1C(F)(F)F)n1ccnc1
- outcome [16]: inactive
- outcome [2]: inactive

SMILES: CCC(=O)Nc1ccc(Cl)c(Cl)c1
- AC50 [2]: 25 µM (active)
- outcome (PPP2CA (gene 5515)): inactive

SMILES: CC1(C(=O)Nc2ccc(O)c(Cl)c2Cl)CCCCC1
- outcome [5]: inactive

SMILES: CCOP(=S)(OCC)Oc1ccc([N+](=O)[O-])cc1
- outcome [2]: inactive

SMILES: CCOP(=S)(Oc1cnc(C(C)(C)C)nc1)OC(C)C (centres undefined)
- outcome (PPP2CA (gene 5515)): inactive

SMILES: CCOP(=S)(OCC)OC(Cl)C(Cl)(Cl)Cl (centres undefined)
- outcome [7]: inactive
- AC50 [15]: 12.7 µM (active)

SMILES: C#CC(C)(C)NC(=O)c1cc(Cl)cc(Cl)c1
- outcome [9]: inactive
- outcome [13]: inactive

SMILES: CC(C)[C@H](C(=O)O[C@H](C#N)c1cccc(Oc2ccccc2)c1)c1ccc(Cl)cc1
- outcome [9]: inactive

SMILES: COc1cc(OC)nc(Sc2cccc(Cl)c2C(=O)O)n1
- outcome [10]: inactive

SMILES: CCCCSP(=O)(SCCCC)SCCCC
- outcome [10]: inactive

SMILES: CCc1cccc(CC)c1N(COC)C(=O)CCl
- outcome [13]: inactive

SMILES: N#CSCSC#N
- outcome [15]: inactive
